Assay results from PubChem BioAssay AID1347426 (Functional Genomics Laboratory (NCATS/FGL), 2020).
The campaign covered roughly 31,000 sequences. About 1,400 (4.5%) were called active. The full list was thinned out, with actives kept by preference. A number with no mark means an inactive call.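 The calls were made as follows: active = median seed-adjusted z-score above 1 or below -1; inactive = the rest.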

assay: Novel Modifiers of Survival Motor Neuron (SMN) Protein: Gene Identification via Genome-wide siRNA Screen; settings: HEK293T SMN2-luciferase reporter, siRNA knockdown, 72 h; actives lie on both sides
Description: Spinal muscular atrophy (SMA) is the most common neuromuscular autosomal recessive disorder and one of the leading genetic causes of infant death. SMA results from mutations inducing loss of function or deletion in the survival of motor neuron-1 gene (SMN1), leading to deficiency of the survival motor neuron (SMN) protein. Although a second nearly identical gene, SMN2, is retained in humans, its expression primarily produces an aberrantly spliced isoform that is largely unstable and quickly degraded. We performed a genome-wide RNAi screen using a cell-based reporter assay to identify genes and pathways that modulate SMN protein stability. The screen identified over 200 genes that led to the greatest increase or decrease in luciferase expression.
Using HEK293T cells stably expressing a luciferase reporter that combines the promoter and splicing based cassettes in tandem with the major portion of the native SMN2 cDNA with luciferase, we performed a genome-wide RNAi screen to identify modulators of SMN protein levels. Luciferase is expressed when full-length SMN protein is generated with luminescence signal proportional to SMN protein levels. Our luciferase-based reporter assay was used to screen Ambion Silencer Select Human Druggable Genome siRNA library (10418 genes, 3 unique siRNAs per gene) using lipid-based reverse transfection.
Briefly, 1 pmol of each siRNA was spotted to a well of a 384-well plate (Corning, Corning, NY) and 20 microL of serum-free DMEM containing […] of Lipofectamine RNAiMax (Life Technologies, Carlsbad, CA) was then added to each well. Transfected cells were maintained at 37 degrees C in 5% CO2 for 72 hours, 20 microL of ONE-Glo Reagent (Promega) was added to wells for luciferase quantification. Raw luminescence reads were normalized to Ambion(R) Silencer(R) Negative Control #2 siRNA, then log10 transformed. A robust statistical measure of median absolute deviation (MAD) to standardize siRNA activities from each screen. Common Seed Analysis was used to help prioritize clean hits as opposed to those appearing to arise from seed based off-target effects. Candidate modulators were defined as the genes having a MAD score greater than 1.0 or less than -1.0.

| Sequence | median seed-adjusted z-score |
| --- | --- |
| GGACAAAGCAUUGACAAUUTT against KCNJ13 | 0.327 |
| GGAGUGAUGAUAACGAGGATT against LATS1 | 0 |
| GGAAAAUCAUUGUGCUAAUTT against VN2R1P | -0.25 |
| CCACCACAGAUUUUCCUAUTT against CD300A | -0.414 |
| AGACUAUGAUAGAAUCCCATT against LGI3 | -0.0189 |
| GCCUAGGAGCGAGGACUUATT against DNAJC30 | 0.329 |
| CAAUAUCUGCUGUUAGCAATT against SCARB2 | -0.244 |
| UGAAGUUGCUGGACGCGUATT against DAD1 | -0.45 |
| CUGGUACAGUGAUCGGGAATT against PCDH12 | 0.0177 |
| GAAAUGUGGUACUAAAGCATT against RALBP1 | -0.0514 |
| GGAGCUCUGUUGUGGAGAATT against FCGRT | -0.00396 |
| AAAUCUUCUUUCGACAACATT against RAB37 | 0.0678 |
| GGAUCACGCAGCUCAAGAUTT against TBX1 | -0.744 |
| GGACAUUUCAUGAGUCAUUTT against 8-Mar | -0.106 |
| GCUCAACUCUCAUUCGGCATT against ZNF550 | 0.131 |
| GGGUAAUUGGAACAUGUUUTT against RCN3 | -2.44 (active) |
| ACAAGACUCUGGACAUUAATT against DHRS4 | 0.263 |
| GUGGUCACUUGGUUCCAGATT against LBX2 | 0.538 |
| GGCUACAACAUGACUCGUATT against FZD10 | -0.226 |
| GGCAAGUUCUCCUUCGACATT against ALDH3B1 | 0.148 |
| CCCUGUCAUCUAUGCUCUATT against CNR2 | 0.33 |
| CAAACGAGGUGAACGAUGATT against PYGO1 | -1.23 (active) |

| Sequence | median seed-adjusted z-score |
| --- | --- |
| GAUUGAUAGAAGCACCCUATT against DCC | 0.303 |
| CAAUCUACCUAAUCAAGCUTT against ROD1 | 0.42 |
| GAACCAUACAUACUACAGATT against WDR31 | 0.796 |
| GCACAACUGUAGAGACAGATT against CIDEC | 0.189 |
| CCAUUGAAGUGGUUAAGAATT against CCNE2 | 0.801 |
| GGCUGAAAUUGUAACCCUATT against TPD52L3 | 0.552 |
| GGCUGUCCUUAGUACCAGATT against CFTR | -1.23 (active) |
| ACACGGCAUUAAAAAGCUATT against JRK | -0.624 |
| CAGCUUUACGAGUAUGCAATT against HS6ST3 | -0.405 |
| GCAUCUUUUGGAGAUCGAATT against TC2N | 0.461 |
| GAUACUCAGAAGUUGAUAATT against MYSM1 | -0.116 |
| UGCUCUCAGUGGAAGAGGATT against TNFRSF8 | 0.739 |
| CUUUCGGUUUGAAGAAUAATT against ZC3H15 | 0.191 |
| GCAGUAAUAUUUAUCUCUUTT against SUCNR1 | 0 |
| GAACAUCCGUGAGCAAGGATT against KCNJ8 | 0.329 |
| GCACCAUAGACUUUCGGGATT against HPCA | 0.12 |
| CUGUUCUGCUUAUAUGGAATT against HNRPLL | 0 |
| CGGAGUCUGCGCUUCGUUATT against ACP2 | -0.00569 |
| AGUUACUACCUUAUCCUCATT against POU2F2 | 0.163 |
| CAUCUGACCCUAACUGAAATT against ZMYND10 | 0.255 |
| GCUCUUGGAUUAAAAGGUATT against STAR | 0.478 |
| GCAGUUAUUGGUACUAAUATT against MOAP1 | 0.0405 |

| Sequence | median seed-adjusted z-score |
| --- | --- |
| GUGUCUGGAUUUUCACUGATT against F11 | -0.0319 |
| GCAGCUCAACGGCAAAGAATT against RBM14 | -0.0317 |
| CGACACUGCCGAAUGGAAATT against SRCRB4D | -0.0568 |
| GCAGAAUAACCUCCAGUAUTT against SLC35A2 | 1.06 (active) |
| CGUCUAAUGCUGCUCCACATT against AGPAT1 | -1.38 (active) |
| CCUAUGGACUGAACAGGGATT against ZDHHC3 | 0.229 |
| GUACUUCAGUGGAGUGAAATT against CDKL1 | -0.28 |
| GCAUGCAGAUGUUCGGCAATT against CACNA1F | 0.22 |
| GGACAUACACUGAGAGUCATT against PDLIM2 | 0.267 |
| GCAUGGUCAUAGGCCUGAUTT against CYB561 | 0 |
| GCUUCUCUUUGAAUACCCATT against KCNA2 | -1.03 (active) |
| CGAGAAAUCCCACAAGCGATT against NOVA2 | 0 |
| CGAAUUUCCUAGUAAACCATT against TFAP2C | 1.28 (active) |
| GCAUGUUGUUGAUCAUGGATT against MAFB | 0.674 |
| CGAAUGACAAGUGAUCUAATT against MDH1B | -1.13 (active) |
| AGAUGUACGAGGAAAAGUATT against WNK4 | 0.385 |
| GCAAACAAGUGAUAGUGAUTT against RBM11 | -0.0341 |
| ACCGAGAGAUGGUAUAUGATT against SUPT4H1 | -1.01 (active) |
| GGCGACAGAUGUGAAAGAATT against LDLR | -0.142 |
| CUACUUUUAUCUUGCAUAATT against ZNF264 | 0.617 |
| ACUGCAAUCUGUUGCCCAATT against CLIC5 | 0 |
| GGUUGUUGGUUGGACUGUUTT against GDE1 | -0.256 |

| Sequence | median seed-adjusted z-score |
| --- | --- |
| GUUACUUCCGAAUCCAUGATT against ZNF627 | 0.204 |
| GAGUUUAAUCUGAUUGAUATT against MOBKL1B | 0.31 |
| CAGCUGUACCGAUUAAGCATT against MEP1A | 0.209 |
| AGAGGAACUUUAUUCUUGATT against HNRNPUL2 | -0.0273 |
| GAUGAUGACUUACAUAGAATT against TRRAP | -1.25 (active) |
| GAACCUCAGUCAAAUCGAUTT against OXSR1 | -0.0682 |
| GGAGAUAUUUUUGACGGAATT against ZFHX3 | 0.045 |
| CUCACAUAAUCAUAAUAGATT against ZNF41 | 0.342 |
| CAACGGGACUAUUAUGAUATT against HNRNPC | -2.15 (active) |
| GCAACACCCAGGUAGUUUUTT against EIF4A1 | -1.05 (active) |
| CAAGGUGUUUUACCUGAAATT against YWHAH | -0.125 |
| GAUGCUAUGGAAUACCAUATT against METTL4 | 0.244 |
| GAGUUGAAGUUAAAGUAAATT against MORF4 | 0.0121 |
| GCUCAGAUGUUAUUCGGGATT against SKIV2L | 0.209 |
| CUGUUUGACUUCAUCGAGATT against COPG | 0.175 |
| CAACUUUCAGAUCAGUGAATT against ARD1A | -1.05 (active) |
| GUAUCCAUGUGCAUUUUAATT against NT5E | 0.199 |
| UCCAGACUCUGGUCACCAATT against CREB3L1 | 0.708 |
| GACCCGGUAUAUGAACUCATT against UCP3 | 1.23 (active) |
| GUUCAUGCAUGGGUGGAAATT against CD200R2 | -0.772 |
| CUAUGACGACUUAUCCAAATT against ATP5A1 | -0.974 |
| CCUACAGCAGUGUCUAUGATT against EIF3C | 0.56 |

| Sequence | median seed-adjusted z-score |
| --- | --- |
| CAUCGUCCAUGACAAGUCATT against GTF2IRD1 | -0.282 |
| CAAAGUCCAUGGAGUCUUUTT against RASA4 | -1.11 (active) |
| GUACAGACCUGAGAAUUCUTT against CTSL2 | -1.04 (active) |
| GGAGGUCAUUAAAACACCATT against HADH | 1.11 (active) |
| CCACUGACAAGGUCCACGATT against MRGPRD | -0.484 |
| CUACCGAGAUUUUAGAUGATT against POLE | -1.55 (active) |
| GGUCUAGCCUUGAUCAGAATT against SHROOM3 | 0.779 |
| GCAAAGCCCUGUCAAACAATT against NPM2 | 0.215 |
| GAAACUAUAUCCACAUCAATT against GIPR | 0.475 |
| GAUACGUUCUGCAAUGUUATT against EPYC | 0.00264 |
| CCAACUCAUUGAUAGGGAUTT against PRPH2 | 0.0931 |
| CACUAAGAGAAAAUCUGAATT against GALNT13 | -0.0149 |
| CGAUGUUGGUUAUGAGAGATT against ACTR3 | -0.7 |
| GCCUCAGUCUUUGCAGUCUTT against CDCP2 | 0.0708 |
| GAGUUUCUGUCCAAACUGATT against IL17RA | -1.29 (active) |
| CGACUUGCUAAGCUACAUATT against MAOA | 0.665 |
| GAACCGACAAAAGUAGAUATT against RARB | 0.409 |
| GGUUAUAUACCACCUUAUATT against QRSL1 | -0.539 |
| GCAAGGUCGUCAACCGCAATT against SAPS1 | 1.16 (active) |
| GAAUGGUCCUAUAUCUCAATT against LARP5 | -0.144 |
